More than one record can exist for a structure, and the calls need not agree. Calls of active or inactive are those of the source. Rule for the calls: active = hit-call score of the fitted dose curve at least 0.9, where 1 is the maximum; inactive = score below 0.9.
molecular target: Bile acid receptor (Homo sapiens) (UniProt Q96RI1); assay: ATG_IR1_CIS: Attagene CIS-FACTORIAL HepG2 Assay for human Nuclear Receptor Subfamily 1 Group H Member 4 (NR1H4), IR1 submotif (AID 2282946); settings: IR1 reporter transcription, actives raise or lower the signal
Sequence (Q96RI1 whole entry, looked up, the tested form may be a part): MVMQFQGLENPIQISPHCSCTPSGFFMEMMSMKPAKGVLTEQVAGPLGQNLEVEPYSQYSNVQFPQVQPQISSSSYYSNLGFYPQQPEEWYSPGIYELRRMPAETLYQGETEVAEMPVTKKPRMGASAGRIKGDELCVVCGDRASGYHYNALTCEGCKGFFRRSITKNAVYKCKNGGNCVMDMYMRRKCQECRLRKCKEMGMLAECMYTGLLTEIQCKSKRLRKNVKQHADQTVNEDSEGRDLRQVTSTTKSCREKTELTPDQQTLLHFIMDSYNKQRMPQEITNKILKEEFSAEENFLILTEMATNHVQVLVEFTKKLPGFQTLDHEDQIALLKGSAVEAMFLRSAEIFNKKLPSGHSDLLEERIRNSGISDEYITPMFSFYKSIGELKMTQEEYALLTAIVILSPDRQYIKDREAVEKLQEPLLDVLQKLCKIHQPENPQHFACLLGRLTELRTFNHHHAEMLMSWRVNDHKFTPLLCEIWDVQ
Outline: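 Cells (human HepG2) carry transiently transfected cis-promoter reporter transcription units. Compounds are incubated 24 h, total RNA is reverse-transcribed and amplified, and labelled fragments are resolved by capillary electrophoresis. Curves use DMSO as baseline.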

SMILES	outcome	AC50
CCC=C(C)C=O	inactive	–
C=C1CC[C@H]2O[C@]2(C)CC[C@@H]2[C@@H]1CC2(C)C	inactive	–
CCC(=O)OC/C=C(\C)CCC=C(C)C	inactive	–
CCO[Si](CCC#N)(OCC)OCC	inactive	–
CC(C)(O)CCc1ccccc1	inactive	–
CC(=O)C1C(=O)C=C(C)OC1=O (configuration not stated)	inactive	–
CCc1cccc(O)c1	inactive	–
CC(CO)(CO)[N+](=O)[O-]	inactive	–
C[C@H](CCC(=O)O)[C@H]1CC[C@H]2[C@@H]3CC[C@@H]4C[C@H](O)CC[C@]4(C)[C@H]3CC[C@]12C	inactive	–
CCC(C)(C)C1CCC(OC)CC1 (configuration not stated)	inactive	–
C=CC(=O)OCC(CO)(COC(=O)C=C)COC(=O)C=C	–	26 µM (active)
CN(C)c1ccc(C=O)cc1	inactive	–
CC1=CCC(C(C)(C)O)CC1 (configuration not stated)	inactive	–
CC(=O)CC(=O)N(C)C	inactive	–
CCCc1ccc(O)cc1	inactive	–
C=C1CC/C=C(\C)CC[C@@H]2[C@@H]1CC2(C)C	–	81.9 µM (active)
C=CC(C)(CCC=C(C)C)OC(=O)CC (configuration not stated)	inactive	–
CC(O)COCC(C)O (configuration not stated)	inactive	–
NC(=O)c1c(Cl)cccc1Cl	inactive	–
c1ccc2c(c1)-c1ccc3ccc4cccc5cc-2c1c3c45	inactive	–
CC1=C(C=O)C(C)(C)CCC1	inactive	–
CC(C)OB(OC(C)C)OC(C)C	inactive	–
COc1ccc2[nH]cc(CCNC(C)=O)c2c1	inactive	–
CCC(=O)OCC=Cc1ccccc1	inactive	–
CC(C)CCOC(=O)CC(C)C	inactive	–
O=c1cc[nH]cc1	inactive	–
CCC(C)(CCCC(C)C)OC(C)=O (configuration not stated)	inactive	–
O=C1OCc2ccccc21	inactive	–

system: not listed separately; assay: ATG_GRE_CIS: Attagene CIS-FACTORIAL HepG2 Assay for human Glucocorticoid Response Elements (GRE) (AID 2282947); settings: HepG2 GRE cis-reporter, Attagene multiplex mRNA; actives raise or lower the signal
Outline: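 Transient MRTU transfection of human HepG2 liver cells; cis-regulated reporters report endogenous factors. 24 h dosing → RNA isolation → RT-PCR → 6-FAM primer extension → HpaI cut → CE fragment analysis. Bidirectional fit, DMSO negative control.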

SMILES	outcome	AC50
NC(N)=NC(N)=NCCc1ccccc1	inactive	–
CC/C=C\CCOC(=O)C(C)C	inactive	–
CC(C)=CCCC(C)=CC(=O)O	inactive	–
CCC=C(C)C=O	inactive	–
CCC(=O)OC/C=C(\C)CCC=C(C)C	inactive	–
CCO[Si](CCC#N)(OCC)OCC	inactive	–
CC(C)(O)CCc1ccccc1	inactive	–
CC(=O)C1C(=O)C=C(C)OC1=O (configuration not stated)	inactive	–
CC(CO)(CO)[N+](=O)[O-]	inactive	–
CCCc1ccc(O)cc1	inactive	–
C=CC(C)(CCC=C(C)C)OC(=O)CC (configuration not stated)	inactive	–
CCCCCCCCCCOC(=O)c1ccccc1C(=O)OCCCCCCCC	inactive	–
CC(O)COCC(C)O (configuration not stated)	inactive	–
O=C1CCCCCCCCCCCC(=O)OCCO1	inactive	–
c1ccc2c(c1)-c1ccc3ccc4cccc5cc-2c1c3c45	inactive	–
CC1=C(C=O)C(C)(C)CCC1	inactive	–
CC(C)OB(OC(C)C)OC(C)C	inactive	–
COc1ccc2[nH]cc(CCNC(C)=O)c2c1	inactive	–
CCC(=O)OCC=Cc1ccccc1	inactive	–
CC(C)CCOC(=O)CC(C)C	inactive	–
C#C[C@]1(O)CC[C@H]2[C@@H]3CCc4cc(O)ccc4[C@H]3CC[C@@]21C	inactive	159 µM (active)
CCC(C)(CCCC(C)C)OC(C)=O (configuration not stated)	inactive	–
O=C1OCc2ccccc21	inactive	–

From PubChem BioAssay (EPA / NIEHS)
